# Results published in PubChem BioAssay (NCI).
# Compounds without any hit were thinned out: in the full panel of roughly 83,000, 20% have a hit.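 Activity criterion: percent growth below 10, measured after cells in 96-well plates were exposed to a single compound concentration for 48 hours.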 Values without a mark were called inactive. Activity calls are given as the source filed them.
# Tested on: HL-60(TB) leukemia
# Experiment: NCI-60 one-dose screen, 48 h (100 = growth as untreated, 0 = no growth, -100 = all killed)
# Conditions: 10 µM unless noted
row,Compound,growth
1,O=C(c1ccccc1)c1ccccc1-c1ccccc1,-4.58% (active)
2,O=c1c2cccc(F)c2sc2c(NCCCNCCO)nc3ccccc3c12,-6.55% (active)
3,N[C@@H]1CCN(C(=O)c2cc3cc(Cl)c(F)c(F)c3[nH]2)C1,97.7%
4,COC(=O)CCC1=C(C)C(C)=N/C1=C\c1[nH]c(-c2ccc[nH]2)cc1OC,-21.8% (active)
5,CC(C)(C)C1CCC(=NO)CC1 (configuration not stated),110%
6,NC(=O)C(O)(c1ccccc1)c1ccccc1,99%
7,C/C(=N\Nc1ccc(Cl)cn1)c1ccc2ccccc2n1,-15.3% (active)
8,CN(C)S(=O)(=O)c1cccc(-c2nc3sc4c(c3c(=O)[nH]2)CCCC4)c1,22.3%
9,Cc1nc(Nc2cccc(NC(=O)Nc3ccc(Cl)cc3)c2)c2ccccc2n1,78.6%
10,CC(=O)c1cc(Cl)ccc1O,103%
11,Cc1ccc(-c2nc([P+](c3ccccc3)(c3ccccc3)c3ccccc3)c(Nc3ccccc3)o2)cc1,-48.4% (active)
12,Cc1ccc(NC(=O)c2[nH]c(SCCN(C)C)nc2-c2ccc(F)cc2)cc1C#Cc1cnc2cccnn12,-54.9% (active)
13,C=C(C)[C@@H]1CC[C@]2(C=O)CC[C@]3(C)[C@H](CC[C@@H]4[C@@]5(C)C/C(=C/c6cccnc6)C(=O)C(C)(C)[C@@H]5CC[C@]43C)[C@@H]12,25.9%
14,CC12CCC3C(CCC4CC(=O)/C(=C\O)CC43C)C1CCC(=O)O2 (configuration not stated),111%
15,O=C1Nc2ccccc2/C1=C/c1cccs1,107%
16,CSc1nn2c(-c3ccc4ccccc4c3)ccnc2c1C#N,14.1%
17,O=C1COc2ccccc2C(=O)N1CCCCNc1ccccc1,-36.5% (active)
18,C=C1C(=O)O[C@H]2[C@H]1CC/C(COC(=O)NCc1ccc(Cn3c(=O)sn(-c4ccc(I)cc4)c3=O)cc1)=C\CC[C@@]1(C)O[C@@H]21,-32% (active)
19,CCOP(=O)(CCN1CCN(CCCCCOc2cc3c(cc2OC)C(=O)N2CCC[C@H]2C=N3)CC1)OCC,10.9%
20,COc1cc(-c2c3c(cn2CCN2CCCCC2)-c2oncc2CC3)cc(OC)c1OC,109%
21,Cc1ccc(Cc2ccc(C)cc2)cc1,95.9%
22,C=C1C(=O)O[C@H]2[C@H]1CC/C(C(=O)NCCCCCNC(=O)/C1=C/CC[C@@]3(C)O[C@H]3[C@H]3OC(=O)C(=C)[C@@H]3CC1)=C\CC[C@@]1(C)O[C@@H]21,89.4%
23,Clc1cc(Cl)c(OCCCCCCN2CCNCC2)c(Cl)c1,-34.3% (active)
24,CCOc1ccc(N2C(=O)CCSC2=S)cc1,99.7%
25,CC(C)(C)CC(C)(C)Nc1c(-c2c(O)c3ccccc3oc2=O)nc2sccn12,99.7%
26,O=C(Oc1ccccc1)c1cc(O)c(O)c(O)c1,-5.58% (active)
27,O=C(/C=C/c1cccc(Cl)c1)c1ccc(O)c(CN2CCN(c3cc4c(cc3F)c(=O)c(C(=O)O)cn4C3CC3)CC2)c1,27.3%
